Assay outcomes: PubChem BioAssay, National Center for Advancing Translational Sciences (NCATS)
KB-3-1 cytotox = KB-3-1 parental cell cytotoxicity. KB-3-1 viability, CellTiter-Glo ATP luminescence, 72 h. Potency, µM (series often up to 46.1 µM), most hits filed as cytotoxic. 400,000 compounds, 1.4% hits. AID 1347075; also: % is scaled to controls: 0 for no effect and ±100 for the full control effect; nearly all actives have a fitted effect of over 60% in size
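Screening of KB-3-1 cells (DMEM, 10% FBS, phenol-red free) ran from lowest to highest compound concentration; after 72 h at 37 °C viability was read luminescently and curves fitted.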
VP16 counter = Gal4-VP16 reporter inhibition counter-screen. Drosophila S2 Gal4-VP16 UAS-luciferase, luminescence, 20 h. Potency, µM (doses to about 53.6 µM), inactives show at the highest dose activity, negative = inhibition, hits mostly inhibitors. 310,000 compounds, 3.5% hits. AID 2546;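 also: Gal4-VP16 expression switched on by copper sulfate through the metallothionein promoter; % is scaled to controls: 0 for no effect and ±100 for the full control effect; nearly all actives have a fitted effect of over 50% in size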
MCF10A rereplic = induces DNA re-replication in MCF 10a normal breast cells. MCF 10A DNA re-replication, Hoechst nuclear intensity, 48 h. Potency, µM (top dose mostly 46.1 µM), for inactives: top-dose activity, positive = re-replication, usual class: activators. 350,000 compounds, 2.9% hits. AID 624296; also: % of control where 0% means no effect; nearly all actives have a fitted effect of over 50% in size
KB-V1 MDR tox = KB-V1 MDR subline cytotoxicity; KB-V1 MDR cells viability, CellTiter-Glo, 72 h; Potency, µM (series often up to 46.1 µM), usual class: cytotoxic; 400,000 compounds, 3.4% hits; also: % is scaled to controls: 0 for no effect and ±100 for the full control effect; nearly all actives have a fitted effect of over 60% in size
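KB-V1 cells (P-gp-expressing MDR subline of KB-3-1) in phenol-red-free DMEM with 10% FBS were exposed to library compounds over a concentration series for 72 h at 37 degrees C. Viability read by CellTiter-Glo luminescence; concentration-effect curves fitted after normalization.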
RORgamma inh = blocks mouse ROR gamma transcriptional activity; Drosophila S2 Gal4-RORgamma UAS-luciferase reporter, 20 h; Potency, µM (highest dose often 53.6 µM), inactives show top-dose activity change, negative = inhibition, usual class: inhibitors; P51450; 310,000 compounds, 5.4% hits; also: % is scaled to controls: 0 for no effect and ±100 for the full control effect; nearly all actives have a fitted effect of over 60% in size
Target sequence (P51450 whole entry, looked up, the tested form may be a part): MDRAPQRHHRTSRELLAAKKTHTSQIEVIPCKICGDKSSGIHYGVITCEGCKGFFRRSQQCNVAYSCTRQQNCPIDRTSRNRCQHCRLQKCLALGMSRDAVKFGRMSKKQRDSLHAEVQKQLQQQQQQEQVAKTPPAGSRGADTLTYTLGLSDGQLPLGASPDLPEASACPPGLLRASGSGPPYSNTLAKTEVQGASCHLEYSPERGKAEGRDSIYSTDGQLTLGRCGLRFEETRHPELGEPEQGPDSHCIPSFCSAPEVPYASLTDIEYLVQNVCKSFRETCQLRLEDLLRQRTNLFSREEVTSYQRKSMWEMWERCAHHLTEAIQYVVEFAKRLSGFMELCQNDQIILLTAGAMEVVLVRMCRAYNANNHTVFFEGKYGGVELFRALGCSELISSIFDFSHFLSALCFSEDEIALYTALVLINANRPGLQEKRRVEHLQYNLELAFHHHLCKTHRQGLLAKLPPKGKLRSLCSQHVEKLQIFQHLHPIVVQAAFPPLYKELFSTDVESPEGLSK
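In this cell-based reporter format, copper sulfate (700 uM final) drives Gal4–ROR gamma fusion expression from a metallothionein promoter in Drosophila Schneider cells; compounds preincubated 1 hr, reporter read after 20 hr at ambient temperature.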
SW480 rereplic = inducers of DNA re-replication in SW480 colon cancer cells; SW480 DNA re-replication, Hoechst DNA content imaging, 48 h; Potency, µM (series often up to 46.1 µM), for the others: at the highest dose re-replication activation, usual class: activators; 340,000 compounds, 1.8% hits; also: % of control where 0% means no effect; nearly all actives have a fitted effect of over 55% in size
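Cells (250 per well) received 23 nL compound or DMSO by pin tool and were kept 48 hr at 37 C, 5% CO2. Nuclei were then stained with Hoechst for 40 min and scanned for DNA content.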
Active calls of the source: *; i = inactive; ? = inconclusive; · = not tested or not shown; [ ] = another dose, or the depositor's remark. In the library only some 10% were active in any assay of this set; here they are far more common. Calls follow the shape of the dose curve; as a rule, active = well fitted curve in the direction sought with a large enough effect; inconclusive = small, poorly fitted or top-dose-only effect, or another doubt; inactive = no such curve, though single readings can be large; an effect the other way counts as inactive or inconclusive. Potency is read from the fitted curve at half-maximal effect.

SMILES | KB-3-1 cytotox | VP16 counter | MCF10A rereplic | KB-V1 MDR tox | RORgamma inh | SW480 rereplic
O=C(NCCc1ccc(Cl)cc1)c1ccc(CS(=O)(=O)Cc2ccccc2F)o1 | i | · | · | ? | · | ·
C=CCOc1c(Br)cc(CNn2c(C)n[nH]c2=S)cc1OC | i | ? | -5% | i | ? | -4%
Cc1nc2c(C(=O)N3CCCC3)cnn2c(C)c1Cc1c(F)cccc1Cl | i | 9% | 2% | 23µM* | 0% | 1%
Cc1ccc2oc(C(=O)N(Cc3ccc(N(C)C)cc3)CC3CCCO3)c(C)c2c1 (stereo unspecified) | i | -2% | ? | ? | 26% | -5%
Cn1ccnc1SCC(=O)c1ccc2ccccc2c1 | i | ? | -7%[9.22 µM] | i | 11µM* | ?
Cn1nc(C(F)(F)F)c2cc(NC(=O)OCc3ccc(C(C)(C)C)cc3)sc21 | i | 9% | 15µM* | i | 25% | 15%
Cc1ccccc1C(=O)NNC(=S)NC(=O)c1ccc(Cl)cc1Cl | i | -1% | 5% | ? | ? | ?
Cc1ccc(C2=CC(c3ccccc3)n3ncnc3N2)c(C)c1 (stereo unspecified) | i | · | 9% | i | · | -11%
O=C(Cc1csc(Nc2nc(=S)[nH]c3ccccc23)n1)N1CCN(c2cccc(Cl)c2)CC1 | 23µM* | 5µM* | ? | 18µM* | 1µM* | 13%
O=C(CCn1cccc1)N1CCc2ccccc21 | i | 29% | -2% | i | 15% | -5%
Cc1cc2cc(C(c3nnnn3Cc3ccccc3)N3CCc4ccccc43)c(=O)[nH]c2cc1C (stereo unspecified) | i | 9% | 7% | 8.2µM* | -11% | ?
CC1=C(C(=O)OC2CCCCCC2)C(c2ccc(C)o2)C2=C(CCCC2=O)N1 (stereo unspecified) | i | -1% | 23% | ? | ? | ?
C/C(CC(=O)Nc1cccc(Br)c1)=N\NC(=O)c1ccc(O)cc1O | i | ? | 1% | i | 0.89µM* | 2%
OC(CNCC1COc2ccccc2O1)COCc1cccs1 (stereo unspecified) | ? | -2% | 1% | 21µM* | 14% | -2%
CC(C)OC(=O)c1ccc(NC(=S)NC(=O)c2cncc(Br)c2)cc1 | i | 2.8µM* | 16% | i | 2.2µM* | 2%
COc1cccc(CNc2nc3cc(-c4ccc(OC)c(OC)c4)sc3c(=O)n2C)c1 | i | · | · | i | · | ·
Cc1ccccc1Cn1cnc2nc3c(cc2c1=O)CC(C)CC3 (stereo unspecified) | i | · | · | i | · | ·
COc1cc2c(cc1OC)C(c1c(Cl)cccc1Cl)=NCC2 | 21µM* | · | · | ? | · | ·
COc1ccc(S(=O)(=O)N2Cc3ccccc3CC2C(=O)Nc2nccs2)cc1 (stereo unspecified) | i | 1% | 2% | 21µM* | -40% | -9%
CCOC(=O)C1(CC2CCCCO2)CCN(Cc2cc(F)ccc2-n2cccn2)CC1 (stereo unspecified) | i | 15% | -20% | i | 15% | -7%
COc1ccccc1N(CC(=O)Nc1cc(C)cc(C)c1)S(C)(=O)=O | i | · | · | ? | · | ·
Cc1cccc(-c2nsc(SCC(=O)Nc3nccs3)n2)c1 | i | -14% | 0% | i | 11µM* | 18%
CCC(Sc1nc2sc(C(=O)OC)c(C)c2c(=O)n1N)C(=O)N(CC)CC (stereo unspecified) | i | 5% | 1% | 3.7µM* | 5% | -7%
COc1ccc(/C=C2\CCCC3C2=NC(=S)NC3c2ccc(OC)cc2)cc1 (stereo unspecified) | i | 13µM* | 7.3µM* | i | 6.3µM* | 18µM*
CC(=O)Nc1ccc(S(=O)(=O)N(C)Cc2ccccc2)cc1 | i | 25% | 2% | ? | ? | -4%
SMILES | KB-3-1 cytotox | VP16 counter | MCF10A rereplic | KB-V1 MDR tox | RORgamma inh | SW480 rereplic
COc1ccc(Cl)cc1NC(=O)[C@H]1O[C@@H]2OC(C)(C)O[C@@H]2[C@H]2OC(C)(C)O[C@H]21 | i | · | · | i | · | ·
CCN(CC)c1ccc(/C=C/c2ccncc2)cc1 | 0.52µM* | · | · | i | · | ·
Cc1ccccc1-n1c(SCC(=O)NCc2cccs2)nc2ccccc2c1=O | i | -21% | 3% | 5.8µM* | ? | 10%
Nc1c(C(=O)N/N=C/c2ccc(F)cc2)oc2nc(-c3ccccc3)cc(-c3ccco3)c12 | i | 2% | 21µM* | i | 6% | 355%
CCC(=O)N1c2ccccc2CC1C(=O)NCc1cccc(OC)c1OC (stereo unspecified) | i | · | · | i | · | ·
COc1ccc(-c2csc(NC(=O)C3CC(=O)N(c4ccc5c(c4)OCCO5)C3)n2)cc1 (stereo unspecified) | i | -14% | 22% | 21µM* | ? | ·
COc1cc(C)ccc1OCCSc1nc2ccc(NC(=O)c3ccco3)cc2s1 | i | · | · | ? | · | ·
CN(Cc1ccccc1)c1nc2c(c(=O)[nH]c(=O)n2C)n1Cc1ccccc1 | i | -10% | ? | 9.2µM* | 1% | -12%
CC(=O)Nc1ccc(S(=O)(=O)Nc2cccc3cccnc23)cc1 | i | ? | 0% | ? | 10µM* | -4%
Cc1ccn2cc(-c3ccc(Br)cc3)nc2c1 | i | ? | 28% | i | 8.9µM* | 35%
O=C(Cc1cccc2ccccc12)NN1C(=O)/C(=C\c2cccnc2)SC1=S | i | -3% | -18% | i | -29% | 3%
Cc1cc(C)c(NC(=O)C(C)n2nc(-c3ccc(C)c(C)c3)ccc2=O)c(C)c1 (stereo unspecified) | i | · | · | i | · | ·
O=C(CSc1nc2sc3c(c2c(=O)n1-c1ccccc1)CCCC3)NCc1ccco1 | i | -23% | ? | i | -18% | ?
C=C(C)COc1ccc(-c2nc(N)ncc2-c2ccc(Cl)cc2)c(O)c1 | ? | ? | ? | 23µM* | -18% | -13%
Cc1cccc(-n2ccnc2CN2CCC(CO)(Cc3ccccc3)CC2)c1 | i | -4% | 3% | i | 16µM* | -5%
Cn1c(-c2ccccc2)c(C#Cc2ccc(N)cc2)c2ccccc21 | i | · | 12µM* | i | · | 9.2µM*
c1cncc(CNc2ncncc2-c2ccc3c(c2)OCO3)c1 | · | 8% | · | · | 3% | ·
O=S(=O)(c1ccc(F)cc1)N1CCN(CC(O)COc2ccccc2F)CC1 (stereo unspecified) | i | 3% | 6% | i | -3% | 0%
Cc1cccc(NC(=S)NC(=O)/C=C/c2ccco2)n1 | ? | ? | -2% | i | 10µM* | 1%
O=C(COc1ccc2c(c1)CCC2)N1CCN(c2cccc(C(F)(F)F)c2)CC1 | i | 4% | -8% | i | -7% | 0%
Cc1ccnc(NC(=O)C2CC(=O)N(c3ccc4c(c3)OCCO4)C2)c1 (stereo unspecified) | i | ? | -11% | i | 7.9µM* | 2%
CC(C)c1nc(SCC(=O)c2ccc(F)cc2)c2ccccc2n1 | i | ? | 3.3µM* | i | 5.6µM* | ?
CCOC(=O)c1c(NC(=S)NCc2ccccc2)sc2c1CCN(C(=O)OCC)C2 | ? | 4.5µM* | ? | ? | 2µM* | ?
c1ccc(Cc2nnc3sc(-c4ccccn4)nn23)cc1 | ? | 0% | 1% | 16µM* | -31% | -4%
CCCOC(=O)C1=C(C)NC2=C(C(=O)CCC2)C1c1cccc(OC)c1OC (stereo unspecified) | i | 0% | -7% | i | ? | 7%
COc1ccc(C(=O)NNC(=O)CN2CCC(n3nnc4cc(C(F)(F)F)ccc43)CC2)cc1 | i | -2% | 25% | i | ? | -3%
